# PubChem BioAssay
# Calls of active or inactive are those of the source. Unless noted, how the calls were made is not given here.
# Columns and labels:
# [1] = test system: XIP peptide (Xip251-270) binding; assay: XIP fragment 251-270 binding compounds – biochemical, small-molecule microarray, fluorescence 635/667 nm, 0.1 µg/mL protein, primary screen (AID 1182); details: fluorescent protein binding, 635 nm, higher = more signal, called active from +8 up or from −8 down
# XIP peptide (Xip251-270) = assay: compounds binding XIP fragment 251-270 – biochemical, small-molecule microarray, fluorescence 635/667 nm, 0.5 µg/mL protein, primary screen (AID 1183); details: fluorescence 635 nm, higher = more signal
# [2] = blood-stage malaria parasite viability loss – strain 3D7, DAPI fluorescence, 100 nL, primary screen (AID 1184);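 further: parasites grown inside human red blood cells in medium with human serum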; details: P. falciparum 3D7 growth, 3 d, higher = more signal
# [3] = biological target: Homeobox protein Hox-A13 (Mus musculus) (UniProt Q62424); assay: disruptors of Hoxa13 oligonucleotide interaction – biochemical, fluorescence polarization, labeled oligonucleotide, primary screen (AID 1185); details: Hoxa13:DNA binding, 15 min, higher = more signal, called active from +8 up or from −8 down
# Chain of Homeobox protein Hox-A13 (Mus musculus) (Q62424 whole entry, looked up): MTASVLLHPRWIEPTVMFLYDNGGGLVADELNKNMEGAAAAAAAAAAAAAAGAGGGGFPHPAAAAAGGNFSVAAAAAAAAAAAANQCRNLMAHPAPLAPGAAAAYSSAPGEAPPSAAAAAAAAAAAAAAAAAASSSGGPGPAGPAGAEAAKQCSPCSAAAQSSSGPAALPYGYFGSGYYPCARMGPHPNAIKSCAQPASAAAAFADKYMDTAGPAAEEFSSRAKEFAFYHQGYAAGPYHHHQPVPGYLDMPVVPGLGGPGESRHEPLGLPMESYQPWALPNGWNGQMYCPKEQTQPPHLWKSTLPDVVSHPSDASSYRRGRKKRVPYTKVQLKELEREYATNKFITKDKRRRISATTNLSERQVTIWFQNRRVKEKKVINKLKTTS
# [4] = blockers of DNA damage checkpoint Chk1 activation – imaging, HeLa, hydroxyurea, phospho-Chk1 antibody, percent positive cells, primary screen (AID 1186); details: hydroxyurea-induced phospho-Chk1 immunofluorescence imaging, higher = more signal
# [5] = blockers of DNA damage checkpoint Chk1 activation – imaging, HeLa, hydroxyurea, phospho-Chk1 nuclear intensity, primary screen (AID 1187); details: hydroxyurea-induced phospho-Chk1 immunofluorescence imaging, higher = more signal
Compound,composite z-score [1],composite z-score (XIP peptide (Xip251-270)),z-score [2],z-score [3],z-score [4],z-score [5]
[N-]=[N+]=Nc1ccccc1[C@@H]1OC(c2ccc(OCCCO)cc2)=N[C@]1(CCS(=O)(=O)c1ccccc1)C(=O)N1CCOCC1,1.12 (inactive),0.731,-2.09,-1.96 (inactive),0.0445 (inactive),0.143 (inactive)
O=C1O[C@H](c2ccccc2)[C@H](c2ccccc2)N2[C@H]1[C@@H](C(=O)Nc1nc3ccccc3s1)[C@]1(C(=O)Nc3ccccc31)[C@H]2c1ccc(O)cc1,-0.0105 (inactive),0.143,-0.739,-0.0851 (inactive),0.282 (inactive),0.134 (inactive)
CN(C)C(=O)[C@]1(CCC(=O)OC(C)(C)C)N=C(c2ccc(OCCCO)cc2)O[C@@H]1c1ccccc1N=[N+]=[N-],0.639 (inactive),0.803,-1.84,-6.23 (inactive),0.201 (inactive),0.588 (inactive)
CCOC(=O)C1=CC[C@@H](c2ccccc2)N(S(=O)(=O)c2ccc(C)cc2)[C@H]1C(=O)OCC,0.414 (inactive),-0.404,-0.799,-5.23 (inactive),0.0256 (inactive),-0.831 (inactive)
C=CCC(OC(C)=O)[C@@H]1[C@@H](N(Cc2ccc(-c3ccccc3)cc2)C(=O)Cc2ccc(OC)cc2)c2cc(OCCCO)ccc2N1C(=O)c1ccc2ccccc2n1 (some centres not stated),0.0404 (inactive),0.219,-2.87,-1.25 (inactive),-0.0117 (inactive),0.336 (inactive)
O=C1C[C@@](C(=O)NC2CC2)(c2ccc([N+](=O)[O-])cc2)[C@@H](c2ccc(CO)cc2)N1CC12CC3CC(CC(C3)C1)C2,-0.181 (inactive),0.611,-0.909,-5.08 (inactive),-0.635 (inactive),-0.617 (inactive)
C=C(COC)C(=O)CC[C@@H](OC(=O)c1cccnc1)c1ccc(CO)o1,0.457 (inactive),0.496,-0.469,-4.3 (inactive),0.201 (inactive),0.679 (inactive)
O=C1O[C@@H](c2ccccc2)[C@@H](c2ccccc2)N2[C@@H](c3ccc(OCCO)cc3)[C@]3(C(=O)Nc4ccc(C#CC5=CCCCC5)cc43)[C@@H](C(=O)O)[C@H]12,0.383 (inactive),0.504,0.287,-3.99 (inactive),0.419 (inactive),0.542 (inactive)
C=CCNC(=O)[C@@H]1[C@H]2C(=O)O[C@H](c3ccccc3)[C@H](c3ccccc3)N2[C@H](c2ccc(O)cc2)[C@@]12C(=O)N(C(=O)OCCOC)c1ccccc12,2.55 (inactive),0.525,-2.07,-2.07 (inactive),0.209 (inactive),0.354 (inactive)
CCCCC=C[C@@H](NC(=O)c1ccco1)c1ccccc1,0.193 (inactive),0.511,-1.19,-0.806 (inactive),-0.164 (inactive),-0.7 (inactive)
COCCOC(=O)N1C(=O)[C@@]2(c3cc(C#CCNC(N)=O)ccc31)[C@H](C(=O)N1CCN(c3ncccn3)CC1)[C@H]1C(=O)O[C@H](c3ccccc3)[C@H](c3ccccc3)N1[C@@H]2c1ccccc1OCCO,1.56 (inactive),0.588,-2.4,-1.39 (inactive),0.197 (inactive),0.886 (inactive)
COCCOC(=O)N1C(=O)[C@@]2(c3cc(C#CCNC(N)=O)ccc31)[C@H](C(=O)N1CCc3cc(OC)c(OC)cc3C1)[C@H]1C(=O)O[C@H](c3ccccc3)[C@H](c3ccccc3)N1[C@@H]2c1ccc(OCCO)cc1,0.034 (inactive),0.616,-1.3,1.53 (inactive),-0.184 (inactive),-0.0927 (inactive)
O=C(CS)NCCCCCCNC(=O)[C@@H]1C[C@@H]2C(=O)N3CCC[C@H]3C(=O)N2[C@@H]1c1ccc(O)cc1,0.689 (inactive),0.422,0.331,-3.65 (inactive),-0.0018 (inactive),0.499 (inactive)
[N-]=[N+]=NCc1ccccc1C[C@@]1(C(=O)NCC(O)CO)N=C(c2ccc(OCCCO)cc2)O[C@@H]1c1ccccc1CN=[N+]=[N-] (some centres not stated),-0.0479 (inactive),0.748,-2.01,-3.3 (inactive),-0.0621 (inactive),0.0477 (inactive)
CC=CC(O)C1C=CC2C(=O)N(c3ccccc3)C(=O)C2N1Nc1ccc(C(C)C)cc1 (configuration not stated),0.213 (inactive),0.766,-0.747,-2.24 (inactive),0.55 (inactive),0.538 (inactive)
COCCOC(=O)N1C(=O)[C@@]2(c3cc(C#CCC(C(=O)OC)C(=O)OC)ccc31)[C@H](C(=O)N1CCN(c3ncccn3)CC1)[C@H]1C(=O)O[C@H](c3ccccc3)[C@H](c3ccccc3)N1[C@@H]2c1ccc(OCCO)cc1,0.262 (inactive),0.698,-2.22,2.45 (inactive),-0.576 (inactive),-0.833 (inactive)

Compound,composite z-score [1],composite z-score (XIP peptide (Xip251-270)),z-score [2],z-score [3],z-score [4],z-score [5]
O=C1OCC=C[C@H]2OC34C=CCN(c5ccc6ccccc6c5)C(=O)[C@H]3N(CCCO)C(=O)[C@@H]4[C@@H]12 (some centres not stated),0.185 (inactive),1.03,-1.94,-2.03 (inactive),-0.114 (inactive),-0.226 (inactive)
CCCNC(=O)[C@@H]1c2ccccc2C(=O)N(Cc2ccccc2)[C@H]1c1ccc(CO)cc1,0.838 (inactive),0.312,-1.62,-2.71 (inactive),0.0089 (inactive),-0.142 (inactive)
O=C1OCCC=C[C@H]2OC34C=CCN(Cc5ccccc5)C(=O)[C@H]3N(CCCCCO)C(=O)[C@@H]4C12 (some centres not stated),1.16 (inactive),-0.0335,0.0195,-4.46 (inactive),-0.218 (inactive),0.534 (inactive)
C=C[C@H](C)[C@@H](O)c1ccc(O)c2ccccc12,-0.233 (inactive),0.507,-0.935,-2.67 (inactive),0.736 (inactive),0.841 (inactive)
Cc1c(NC(=O)CC#N)c(=O)n(-c2ccccc2)n1C,0.248 (inactive),0.0029,-0.0049,-0.631 (inactive),0.123 (inactive),0.239 (inactive)
COC(=O)[C@@]1(Cc2ccc(OC)cc2)[C@H]2c3cc(C(=O)N4CCCC4)n(Cc4ccccn4)c3C[C@H]2CN1C(=O)c1ccccc1,-0.22 (inactive),0.329,-1.43,-5.86 (inactive),0.613 (inactive),0.451 (inactive)
O=C1C[C@]2(c3ccc([N+](=O)[O-])cc3)C(=O)N(CC(F)(F)F)c3cc(CO)ccc3[C@H]2N1CC12CC3CC(CC(C3)C1)C2,0.2 (inactive),0.822,0.0278,0.2 (inactive),-0.151 (inactive),-0.382 (inactive)
CN(C)CCCCNC(=O)[C@H]1C[C@H]2C(=O)N[C@@H](Cc3ccccc3)C(=O)N2[C@H]1c1ccc(O)cc1,0.508 (inactive),0.0009,-1.16,-0.0255 (inactive),-0.0685 (inactive),-0.195 (inactive)
COc1cc(CO)ccc1OC(C)=O,-0.152 (inactive),0.383,0.186,0.472 (inactive),-0.111 (inactive),0.0389 (inactive)
O=C(OCCF)C1=CCC(c2cccc(Cl)c2)O1 (configuration not stated),-0.131 (inactive),0.0075,0.65,-0.701 (inactive),0.0006 (inactive),0.215 (inactive)
COC(=O)[C@@]1(Cc2ccccc2)N=C(c2ccc(OCCCO)cc2)O[C@H]1c1ccccc1N=[N+]=[N-],0.856 (inactive),0.887,-2.27,0.459 (inactive),-0.48 (inactive),-0.775 (inactive)
CC(C)N1CC=CC23O[C@@H]4C=CCOC(=O)[C@@H]4[C@H]2C(=O)N(CCO)[C@@H]3C1=O (some centres not stated),-0.145 (inactive),-0.014,0.74,-2.98 (inactive),-0.514 (inactive),-0.419 (inactive)
COCC(=C=CC[C@H](O)c1ccc(OCCO)cc1)C[C@H](O)c1cc(Cl)cc(Cl)c1O,0.423 (inactive),0.161,-1.55,-4.13 (inactive),-0.559 (inactive),0.56 (inactive)
Cc1ccc(S[C@]2(C(=O)O)CC(=O)N(C3Cc4ccccc4C3)[C@@H]2c2ccc(CO)cc2I)cc1,-0.33 (inactive),0.464,-0.111,-2.79 (inactive),0.229 (inactive),0.584 (inactive)
COc1ccc([Si](C)(C)[C@H]2[C@H](CC(=O)N(CCO)Cc3ccccc3)O[C@@]3(C(=O)N(Cc4cccc(N5CCC5=O)c4)c4ccccc43)[C@@H]2C)cc1,0.0163 (inactive),0.281,-2.84,-2.16 (inactive),-1.46 (inactive),-1.2 (inactive)
O=c1cccc(CCc2ccccc2)o1,0.223 (inactive),0.903,2.16,-3.17 (inactive),0.576 (inactive),0.158 (inactive)
